About 8,200 (2.3%) of roughly 360,000 compounds were called active. The sample holds actives, similar compounds and a random draw of the others, so the mix is not that of the screen. A number with no mark means an inactive call. Rule as the data show it: active = inhibition above about 27%; inactive = the rest.
target: Fructose-bisphosphate aldolase (Mycobacterium tuberculosis (strain ATCC 25618 / H37Rv)) (UniProt P9WQA3); assay: M. tuberculosis aldolase activity blockers – biochemical, fluorescence, strain H37Rv, primary screen (AID 588726);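 also: 0% = vehicle and 100% = reference inhibitor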; conditions: purified M. tuberculosis FBA, fluorescence read-out, at 1 µM, hits give high values
Sequence (P9WQA3 whole entry, looked up): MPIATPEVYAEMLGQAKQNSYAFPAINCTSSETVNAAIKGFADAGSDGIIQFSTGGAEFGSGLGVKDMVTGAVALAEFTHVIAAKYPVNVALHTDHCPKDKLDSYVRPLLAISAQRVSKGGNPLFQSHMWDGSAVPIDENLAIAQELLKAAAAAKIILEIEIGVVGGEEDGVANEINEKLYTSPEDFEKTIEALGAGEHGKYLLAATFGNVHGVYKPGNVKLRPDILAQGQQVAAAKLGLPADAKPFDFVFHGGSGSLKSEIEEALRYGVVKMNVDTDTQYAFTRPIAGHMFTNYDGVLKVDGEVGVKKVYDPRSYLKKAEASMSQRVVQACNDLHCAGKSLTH

| SMILES | inhibition |
| --- | --- |
| O=C(OCC(=O)N1CCCC1=O)c1cc(S(=O)(=O)N2CCOCC2)ccc1Cl | -0.38% |
| CCOc1ccc2nc(Nc3nc4ccc(NC(C)=O)cc4s3)sc2c1 | 44.8% (active) |
| CCCNc1ncnc2sc(C)c(C)c12 | 2.22% |
| COCCn1c(=O)[nH]c2cc(C(=O)NCc3cccnc3)ccc2c1=O | 12.2% |
| CCOCCCN(C)C1CCN(C(=O)c2oc3ccccc3c2NC(=O)Cc2cccc([N+](=O)[O-])c2)CC1 | -1.05% |
| CC(C)c1nc(N2CCOCC2)c(C#N)c2c1COC(C)(C)C2 | 48.2% (active) |
| C[C@H]1CN([C@@H](C)CO)C(=O)CCCn2cc(nn2)CO[C@@H]1CN(C)C(=O)Nc1ccccc1 | 0.08% |
| Cc1cc(-c2ccccc2)n2nc(C)c(-c3ccccc3)c2n1 | 4.02% |
| COc1ccc2oc(=O)c(C(=O)N3CCCC3)cc2c1 | 27.7% (active) |
| O=C1N=C(N2CCOCC2)CS1 | -1.54% |
| Cc1nc2nc(COc3ccccc3)[nH]n2c(=O)c1C | 0.07% |
| C[N+]1(CCNC(=O)/C=N/O)CCCCC1 | 4.51% |
| COCCCn1c(C(=O)NC2CCCCC2)cc2c(=O)n3cccc(C)c3nc21 | 37.6% (active) |
| Cc1ccc(S(=O)(=O)N2CCN(C(=O)c3ccc(-n4cncn4)c([N+](=O)[O-])c3)CC2)cc1 | -0.25% |
| Cc1c(Br)c([N+](=O)[O-])nn1C(C)C(=O)Nc1nccs1 (stereo unspecified) | 0.22% |
| COc1ccc(C2CC(c3cccs3)Nc3nnnn32)cc1 (stereo unspecified) | 2.13% |
| Cc1cc(C)c2c(Cn3ccnc3)cc(=O)oc2c1 | 0% |
| COc1cc(N2C(=O)CC3(CCCC3)CC2=O)cc(OC)c1OC | 0.26% |
| COCc1cc(=O)[nH]c2cc(NC(=O)C(F)(F)F)c(C)cc12 | 31.5% (active) |
| CS(=O)(=O)N(CC(=O)N1CCCC1)Cc1ccccc1 | 1.15% |
| CCCc1cc(=O)n2[nH]c(C)c(-c3ccc(Cl)cc3)c2n1 | 27.5% (active) |
| CC1CC2=C(CC1/C=N/NC(N)=S)C(C)(C)CCC2 (stereo unspecified) | -2.62% |
| CC(=O)Nc1ccc(Sc2ccccc2C(=O)N2CCCC2)cn1 | 1.32% |
| COc1cc(-c2nnc(NC(=O)CS(=O)(=O)c3ccc(Cl)cc3)o2)cc(OC)c1OC | -1.58% |

| SMILES | inhibition |
| --- | --- |
| COc1ccc(C)cc1NC(=O)CSc1nnc2ccc(-c3ccccn3)nn12 | 5.79% |
| CC(C(=O)NCCc1ccc(S(N)(=O)=O)cc1)N1C(=O)CC(C)(C)Sc2ccccc21 (stereo unspecified) | 4.96% |
| CCOC(=O)Cn1c(=O)n(Cc2ccc(OC)cc2)c(=O)c2cccnc21 | 99.3% (active) |
| Cc1[nH]nc(-c2ccc(OCc3cnn(-c4ccccc4)c3)cc2O)c1Oc1ccc(Cl)cc1 | 3.96% |
| CCCCCCN1C[C@H](O)[C@@H](n2cc(C3CC3)nn2)C[C@@H]1c1ccc(Cl)cc1 | 0.57% |
| COC(=O)c1c(-c2ccsc2)oc2ccc(-c3cc(OC)c(OC)c(OC)c3)cc12 | 27.6% (active) |
| O=C(Nc1cccc2ccccc12)N1CCN(Cc2ccc3c(c2)OCO3)CC1 | 41.2% (active) |
| CCC(C)(C)NC(=O)C(c1cccc(OC)c1OC)N(CC(C)C)C(=O)CCC(=O)Nc1cc(C)on1 (stereo unspecified) | -1.74% |
| Cc1cc(=O)oc2c(C)c(OCC(=O)N3CCN(Cc4ccc5c(c4)OCO5)CC3)ccc12 | 20.6% |
| Cc1ccccc1CN1CCNC(=O)C1CC(=O)NCCC1=CCCCC1 (stereo unspecified) | 2.98% |
| CC(=O)c1cc2c(cc1NC(=O)CN1CCCCCC1)OCO2 | 0.04% |
| CCOC(=O)c1sc2nc(C)nc(Nc3ccc(OC)c(OC)c3)c2c1C | 0.66% |
| O=C(NC1CCN(Cc2ccccc2)CC1)c1ccc(Oc2cc(Cl)cc(Cl)c2)o1 | 1.42% |
| CS(=O)(=O)Nc1ccc(C2=NN(S(C)(=O)=O)C(c3cccs3)C2)cc1 (stereo unspecified) | 73.8% (active) |
| CC1(C)CC2CC(C)(CN2c2ncnc3ccc(Br)cc23)C1 (stereo unspecified) | 6.02% |
| CCC(=O)Nc1ccc2nn(-c3ccc(F)cc3)nc2c1 | 102% (active) |
| Cn1c(SCC(=O)Nc2ccc(Br)cc2F)nnc1-c1ccco1 | 1.98% |
| Nc1ccc2nn(-c3ccc(Cl)cc3)nc2c1 | 52.9% (active) |
| CCOCCCNc1c(CC)c(C)c(C#N)c2nc3ccccc3n12 | 4.3% |
| CCOc1cc(-c2noc(CCC(=O)N3CCOCC3)n2)ccc1OC | 1.37% |
| CCSc1nnc(-c2cc3c(s2)-c2ccccc2CC3)o1 | 61.2% (active) |
| Cc1ccc(-c2ccnc3nc(Sc4ncc(C(F)(F)F)cc4Cl)nn23)cc1 | 25.2% |
| O=C1NC(c2ccccc2)Oc2ccccc21 (stereo unspecified) | 6.04% |
| O=C(Cn1nnc(-c2ccccc2)n1)NC(=O)NC1CCCC1 | 0.56% |

| SMILES | inhibition |
| --- | --- |
| CN(C)/C(CN1CCCCC1)=C1\N=C(c2ccccc2)OC1=O | -2.21% |
| Cc1ccc(NN=C2C(=O)OC(C)(C)OC2=O)c(C)c1 | -7.26% |
| CCCCn1c(N)c(N(Cc2ccccc2OC)C(=O)COc2cc(C)ccc2Cl)c(=O)[nH]c1=O | 1.47% |
| Cc1ccc(Br)c(NS(=O)(=O)c2cccc(C(=O)N3CCNC(=O)C3)c2)c1 | -3.11% |
| C=CCc1cccc2cc(C(=O)N3CCN(C(=O)OCC)CC3)c(=O)oc12 | 1.44% |
| CCCSc1ncccc1C(=O)O | 0.16% |
| CCN(CC(=O)NCCc1ccccc1)S(=O)(=O)c1ccc(C)cc1 | -0.83% |
| O=C(CCS(=O)(=O)c1ccccc1Cl)Nc1ccc(S(=O)(=O)Nc2ncccn2)cc1 | -1.51% |
| Cc1ccc(-n2nc3c(c2NC(=O)c2ccc4c(c2)OCO4)CSC3)c(C)c1 | 0.86% |
| Oc1ccccc1C1=NN(c2ccccc2)C(c2ccccc2)C1 (stereo unspecified) | 72.4% (active) |
| CC(Nc1nc(N2CCOCC2)nc2ccccc12)c1ccccc1 (stereo unspecified) | 50.4% (active) |
| COc1cc(C(=O)NCc2nnc(SCC(=O)Nc3nc4ccc(C)cc4s3)o2)cc(OC)c1OC | 1.7% |
| COc1cccc(NC(=O)CN(C)C(=O)c2cc(Cl)nc3ccccc23)c1 | 2.95% |
| Cc1cn(C2OC[C@@H](O)[C@@H]2CO)c(=O)[nH]c1=O (stereo partly specified) | 0.66% |
| CCCn1nc2cc(C(=O)NCc3ccccc3)ccc2c1OCC | 57.5% (active) |
| Cc1ccc2c(Cl)c(C(=O)NCCCn3ccnc3)sc2c1 | -2.28% |
| N#Cc1c(N)nc2c(c1N)CC(C(F)(F)F)O2 (stereo unspecified) | 0.26% |
| CC1(C)C(=O)CCC2(C)C1=CCC1C2C(=O)CC2(C)C1CCC2(O)C(=O)CO (stereo unspecified) | 1.52% |
| CCOC(=O)C1(Cc2ccc(Cl)cc2)CCN(C(=O)C2=NNC(=O)CC2)CC1 | -6.86% |
| CCNc1nc(Oc2ccc(C(=O)OC)cc2)nc(N2CCOCC2)n1 | 0.39% |
| Cn1cc(-c2ccccc2)cc(C#N)c1=O | 50.3% (active) |
| CCOc1ccccc1C(=O)NC1CC2CCCC(C1)N2Cc1ccccc1 (stereo unspecified) | -3.49% |
| CCCN(CC(=O)Nc1ccccc1C)C(=O)c1ccc(OCC(=O)N2CCOCC2)c(OCC)c1 | -1.46% |
| CCc1nc(N2CCN(C(C)=O)CC2)c2c3c(sc2n1)CCCC3 | -1.16% |

| SMILES | inhibition |
| --- | --- |
| CN1C(=O)C2(OCCCO2)c2cc(Cl)ccc21 | 1.91% |
| CC(=O)Nc1ccc(S(=O)(=O)NCCC(=O)N2CCN(c3ccccc3Cl)CC2)cc1 | 3.53% |
| CC1CC(C)(C)CC2(C1)NC(=O)N(CC(=O)Nc1nccs1)C2=O (stereo unspecified) | 1.81% |
| COc1ccc(N(CC(=O)NC2CCCCC2)C(=O)CNC(=O)c2ccco2)c(OC)c1 | 3.44% |
| O=C(COc1ccc2ccc(=O)oc2c1)NCC(O)c1ccccc1 (stereo unspecified) | 15.9% |
| CCCCn1c(N)c(N(CCOC)C(=O)CSCC(=O)Nc2cccc(C)c2)c(=O)[nH]c1=O | -1.91% |
| Cc1cc(C)cc(OCC(=O)OCC(=O)NC2CCCC2)c1 | -0.07% |
| CC=CCn1c(SCCCc2ccccc2)nc2c1c(=O)[nH]c(=O)n2C | 4.11% |
| Cc1ccc(S(=O)(=O)N2C[C@]3(O)C[C@@H]4C(=O)N(c5ccccc5)C(=O)[C@@H]4C[C@]3(OC(=O)NC3CC3)C2)cc1 | 0.49% |
| C[C@H](O)[C@@H]1C(=O)N2CCc3ccc(N4CCOCC4)cc3[C@@H]2C[C@@H]1N(C)C(=O)C(C)(C)C | 7.29% |
| COc1ccc(-c2nn(-c3ccccc3)cc2CN2CCCO2)c(F)c1 | -2.2% |
| COc1ccc(Br)c2c1C(=O)CC2 | 2.69% |
| CCCC/C=C/c1cccc2nncn12 | 27.5% (active) |
| COc1ccc(NC(=O)CSc2nnc(C3CC3)n2C)cc1S(=O)(=O)N1CCCCC1 | -1.4% |
| Cc1ccc(OCC(=O)Nc2ccc3oc(=O)ccc3c2)cc1C | 1.09% |
| CCOc1ccc(C2=CC(c3ccccc3)n3ncnc3N2)cc1 (stereo unspecified) | 48.9% (active) |
| O=C(Nc1ccccc1C(=O)N1CCOCC1)C1CCC(=O)N1C1CCCC1 (stereo unspecified) | 0.4% |
| CC(C)c1cc(NCc2ccccn2)n2c(nc3ccccc32)c1C#N | 17.6% |
| N/C(=N\S(=O)(=O)c1ccc(Cl)cc1)N1CCOCC1 | -1.72% |
| CC(C)C(NS(=O)(=O)c1cccs1)C(=O)Nc1nc(C(C)(C)C)cs1 (stereo unspecified) | 2.98% |
| Cc1nc(-c2ccccc2)sc1-c1nnc(C2CC2)o1 | 18.1% |
| CCOc1ccccc1C1C(C(=O)OC)=CN(C)C=C1C(=O)OC | 180% (active) |
| CC(C)(C)OC(=O)Nc1ccc([C@@H](NC(=O)OC(C)(C)C)C(=O)OC(C)(C)C)cc1 | -1.85% |
| Cc1nn2c(c1-c1ccccc1)N=C(c1ccco1)CC2c1ccccc1 (stereo unspecified) | -3.5% |
